# Test results as given in ChEMBL document CHEMBL1157539, “Thousands of chemical starting points for antimalarial lead identification” (Nature, 2010).
# Tested on: Plasmodium falciparum
# Test: GSK_TCMDC: Inhibition of Plasmodium falciparum 3D7 in whole red blood cells, using parasite LDH activity as an index of growth. Test compounds present at 2uM
# Format: functional
row,SMILES,Inhibition
1,O=C(CSc1nnc(O)n1Cc1ccccc1)Nc1ccccc1-c1ccccc1,89%
2,Fc1ccc(CNc2ccc3ncc(-c4cccnc4)n3n2)cc1,87%
3,Cc1cc(N[C@@H](CC(C)C)C(=O)NCc2cccs2)nc(NCCc2ccccc2)n1.O=C(O)C(F)(F)F,94%
4,O=S(=O)(Nc1cccc(CCN2CCC(N3CCCCC3)CC2)c1)c1cccc(C(F)(F)F)c1,100%
5,O=C(O)C(F)(F)F.c1ccc2[nH]c(-c3ccc(-c4ccc(CNCCc5ccncc5)cc4)s3)nc2c1,100%
6,O=C(Nc1ccccc1)Nc1ccc(-c2cccc(-c3nc4cc(C(F)(F)F)ccc4[nH]3)c2)cc1,100%
7,O=C(Cc1ccc[n+]([O-])c1)Nc1cccc(-c2cccc(-c3nc4cc(F)ccc4[nH]3)c2)c1,92%
8,CS(=O)(=O)c1ccc(CCNCc2ccc(-c3ccc(CN(C(=O)c4cccc(C#N)c4)C4CCN(Cc5ccccc5)CC4)cc3)nc2)cc1.O=C(O)C(F)(F)F,96%
9,CC(O)C1CCCCN1C(=O)c1cccc(-c2ccc(-c3nc4cc(F)ccc4[nH]3)cc2)c1 (stereo not drawn),100%
10,O=C(Nc1cccc([N+](=O)[O-])c1)Nc1ccc(Cl)c(C(F)(F)F)c1,96%
11,O=[N+]([O-])c1ccc(Nc2nc(N/N=C/c3ccc(-c4ccc([N+](=O)[O-])cc4)o3)nc(Nc3ccccc3)n2)cc1,100%
12,Cl.N=c1n(CCN2CCCCC2)c2ccccc2n1CC(O)c1ccc(Cl)c(Cl)c1 (stereo not drawn),97%
13,CC(C)(C)c1ccc(CN2CCC(CNC(=O)c3cc(-c4ccccc4C(F)(F)F)cs3)C2)cc1.O=C(O)C(F)(F)F (stereo not drawn),92%
